Screens: PubChem, several laboratories
In the library only some 27% were active in any assay of this set; here they are far more common.
CYP2C19 activ – human CYP2C19 activators, primary screen, biochemical, luminescence; activation factor at 5 µM; AID 1025, 2008; Cytochrome P450 2C19 (Homo sapiens), P33261; 96,000 tested, under 10 active; recombinant CYP2C19, luciferin-H EGE luminescence; active compounds read high; 0 = fully inhibited enzyme, 1 = untreated enzyme;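 active = activation factor of at least 2 at 5 µM in the primary screen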
sEH inhibitor – soluble epoxide hydrolase inhibitors, primary screen, biochemical, human sEH. Bifunctional epoxide hydrolase 2 (Homo sapiens), P34913. recombinant human sEH enzymatic activity assay. inhibition, % at 2 µM. 0.34% of 91,000 active; in the data active = inhibition above about 80%
sEH activator – soluble epoxide hydrolase activators, primary screen, biochemical, human sEH | 0.04% of 91,000 active | Bifunctional epoxide hydrolase 2 (Homo sapiens), P34913 | purified human sEH enzymatic activity, activator screen | activation, % at 2 µM; in the data active = activation above about 37%
CYP2C9 act – human CYP2C9 activators, primary screen, biochemical, luminescence; recombinant CYP2C9, luciferin-H conversion; active compounds read high; factor 1 = untreated enzyme, 0 = blocked; activation factor at 5 µM; 1.4% of 96,000 active; Cytochrome P450 2C9 (Homo sapiens), P11712;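 active = activation factor of 2 or more for CYP2C9 at a 5 µM dose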
Target sequence (P11712 whole entry, looked up): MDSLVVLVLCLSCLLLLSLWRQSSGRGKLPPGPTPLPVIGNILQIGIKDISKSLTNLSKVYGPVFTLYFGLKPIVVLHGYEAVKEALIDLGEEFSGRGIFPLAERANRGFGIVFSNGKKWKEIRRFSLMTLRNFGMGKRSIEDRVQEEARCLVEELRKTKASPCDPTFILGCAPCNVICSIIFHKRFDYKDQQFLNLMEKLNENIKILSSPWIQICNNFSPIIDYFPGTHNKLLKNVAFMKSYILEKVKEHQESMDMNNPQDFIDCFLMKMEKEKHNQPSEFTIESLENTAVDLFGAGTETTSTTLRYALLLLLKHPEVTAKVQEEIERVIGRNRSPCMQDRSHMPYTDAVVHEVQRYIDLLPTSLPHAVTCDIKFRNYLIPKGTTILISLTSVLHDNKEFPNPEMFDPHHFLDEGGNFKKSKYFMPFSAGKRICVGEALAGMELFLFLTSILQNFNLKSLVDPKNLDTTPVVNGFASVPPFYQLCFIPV
CYP2C19 inh – blockers of cytochrome P450 2C19 activity – biochemical, luminescence, ADME assay, primary screen | P33261 | CYP2C19 Supersomes, luciferin-H EGE luminescence, 30 min | inhibition, % at 5 µM | 21% of 96,000 active | AID 778, 2007;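 active = CYP2C19 inhibition above a set limit at 5 µM in the primary screen, cut at about 50% in these data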
CYP2C9 inhib – blockers of cytochrome P450 2C9 activity – biochemical, luminescence, ADME assay, primary screen; P11712; CYP2C9 Supersomes, luciferin-H conversion; inhibition, % at 5 µM; 20% of 96,000 active;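 active = blocking of liver enzyme CYP2C9 beyond about 50% at 5 µM, limit read from the data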
Hits are given with their value.

Screening Cc1ccccc1-n1nc(C)c2cc(C(=O)NCc3cccnc3)sc21 returned CYP2C19 activ inactive, CYP2C9 act inactive, CYP2C19 inh inactive and CYP2C9 inhib 54.9.
`Cc1cccn2cc(-c3ccc(F)cc3)nc12` gave CYP2C19 activ inactive, sEH inhibitor inactive, sEH activator inactive, CYP2C9 act inactive, CYP2C19 inh 67 and CYP2C9 inhib inactive.
`CC1(C)N=C(c2ccc(Cl)cc2)C(=O)N1` gave CYP2C19 activ inactive, sEH inhibitor inactive, sEH activator inactive, CYP2C9 act inactive, CYP2C19 inh 87.4 and CYP2C9 inhib inactive.
`CC(C)C1N(c2ccccc2)C(N)=C(C#N)C1(C#N)C#N` (stereo not given) gave CYP2C19 activ inactive, sEH inhibitor inactive, sEH activator inactive, CYP2C9 act inactive, CYP2C19 inh inactive and CYP2C9 inhib inactive.
Screening O=S(=O)(c1cnc[nH]1)N1CCc2ccccc21 returned CYP2C19 activ inactive, CYP2C9 act inactive, CYP2C19 inh 98.5 and CYP2C9 inhib 99.9.
Screening COc1nc(NC(C)=O)nc(C)c1Br returned CYP2C19 activ inactive, sEH inhibitor inactive, sEH activator inactive, CYP2C9 act inactive, CYP2C19 inh inactive and CYP2C9 inhib inactive.
For Cc1onc(-c2ccccc2Cl)c1C(=O)N1CC(C)OC(C)C1 (stereo not given) the results were CYP2C19 activ inactive, sEH inhibitor inactive, sEH activator inactive, CYP2C9 act inactive, CYP2C19 inh inactive and CYP2C9 inhib inactive.
Cc1ccc(C(=O)N2CCN(C)CC2)cc1S(=O)(=O)N1CCCCC1 was read as CYP2C19 activ inactive, CYP2C9 act inactive, CYP2C19 inh inactive and CYP2C9 inhib inactive.
Screening C/C(N)=C(/C#N)C(=O)CSc1ncnc2ccccc12 returned CYP2C19 activ inactive, CYP2C9 act inactive, CYP2C19 inh 71 and CYP2C9 inhib inactive.
Screening COc1cccc(-c2nnc(SCC(=O)N3CCCc4ccccc43)o2)c1 returned CYP2C19 activ inactive, sEH inhibitor inactive, sEH activator inactive, CYP2C9 act inactive, CYP2C19 inh 95 and CYP2C9 inhib inactive.
Screening CCC(C)C(=O)Nc1cc(C(=O)OC)cc(C(=O)OC)c1 (stereo not given) returned CYP2C19 activ inactive, sEH inhibitor inactive, sEH activator inactive, CYP2C9 act inactive, CYP2C19 inh inactive and CYP2C9 inhib 61.
O=C(Nc1c2ccccc2nc2ccccc12)C(Cl)(Cl)Cl was read as CYP2C19 activ inactive, sEH inhibitor inactive, sEH activator inactive, CYP2C9 act inactive, CYP2C19 inh inactive and CYP2C9 inhib inactive.
`CC(C)Cc1nc(N2CCCCC2)c(C#N)c2c1CCC2` gave CYP2C19 activ inactive, sEH inhibitor inactive, sEH activator inactive, CYP2C9 act inactive, CYP2C19 inh inactive and CYP2C9 inhib inactive.
`COc1ccc(C)cc1NC(=O)CN1CCN(c2ccc(F)cc2)CC1` gave CYP2C19 activ inactive, sEH inhibitor inactive, sEH activator inactive, CYP2C9 act inactive, CYP2C19 inh 77.6 and CYP2C9 inhib inactive.
Cc1nn(CC2CCCCC2)c(N)c1-c1ccccc1 was read as CYP2C19 activ inactive, sEH inhibitor inactive, sEH activator inactive, CYP2C9 act inactive, CYP2C19 inh 98 and CYP2C9 inhib 92.
Cc1cccc(OCCCCc2c(C)n[nH]c2C)c1C was read as CYP2C19 activ inactive, sEH inhibitor inactive, sEH activator inactive, CYP2C9 act inactive, CYP2C19 inh 88 and CYP2C9 inhib 74.
For O=C(Nc1cccc2ccccc12)c1cnccn1 the results were CYP2C19 activ inactive, CYP2C9 act inactive, CYP2C19 inh inactive and CYP2C9 inhib inactive.
Screening CN(C)C1NC(=O)c2cc(-c3ccccc3)sc2N1 (stereo not given) returned CYP2C19 activ inactive, CYP2C9 act inactive, CYP2C19 inh inactive and CYP2C9 inhib inactive.
CC(=O)c1cccc(-n2nnnc2SCC(=O)Nc2cccc(NC(=O)c3ccco3)c2)c1 was read as CYP2C19 activ inactive, sEH inhibitor inactive, sEH activator inactive, CYP2C9 act inactive, CYP2C19 inh 82 and CYP2C9 inhib 55.
`O=C(C1COc2ccccc2O1)N1CCc2ccccc21` (stereo not given) gave CYP2C19 activ inactive, sEH inhibitor inactive, sEH activator inactive, CYP2C9 act inactive, CYP2C19 inh 92 and CYP2C9 inhib inactive.
Screening COc1cccc(Nc2cc(C)nc3ccccc23)c1 returned sEH inhibitor inactive and sEH activator inactive.
For Cc1cc(Nc2nc3ccccc3nc2Cl)n(-c2ccccc2)n1 the results were CYP2C19 activ inactive, sEH inhibitor inactive, sEH activator inactive, CYP2C9 act inactive, CYP2C19 inh inactive and CYP2C9 inhib inactive.
COCCn1c(SCC(=O)c2[nH]c(C)c(C(C)=O)c2C)nc2ccccc21 was read as CYP2C19 activ inactive, sEH inhibitor inactive, sEH activator inactive, CYP2C9 act inactive, CYP2C19 inh 95.0 and CYP2C9 inhib 77.8.
For O=C(c1ccccc1)c1ccc2ccccc2n1 the results were CYP2C19 activ inactive, sEH inhibitor inactive, sEH activator inactive, CYP2C9 act inactive, CYP2C19 inh 69 and CYP2C9 inhib inactive.
CCOC(=O)C1=CSC2=NS(=O)(=O)CCN12 was read as CYP2C19 activ inactive, sEH inhibitor inactive, sEH activator inactive, CYP2C9 act inactive, CYP2C19 inh inactive and CYP2C9 inhib inactive.
For COCCN1C(=O)c2ccccc2C(C(=O)N2CCN(c3ccccn3)CC2)C1c1ccc(F)cc1 (stereo not given) the results were sEH inhibitor inactive and sEH activator inactive.
`COc1ccccc1OC(=O)CN1C(=O)c2ccccc2C1=O` gave CYP2C19 activ inactive, sEH inhibitor inactive, sEH activator inactive, CYP2C9 act inactive, CYP2C19 inh inactive and CYP2C9 inhib inactive.
For CCOC(=O)c1c(C)nc2sc3c(=O)n(-c4ccc(C(C)=O)cc4)nnc3c2c1-c1ccc(OC)cc1 the results were CYP2C19 activ inactive, sEH inhibitor inactive, sEH activator inactive, CYP2C9 act inactive, CYP2C19 inh 59 and CYP2C9 inhib inactive.
